Screening data: PubChem, National Center for Advancing Translational Sciences (NCATS)
Most compounds without a hit are left out; they make up all but 5.7% or so of the library.
Giardia kill: kills Giardia lamblia; Giardia lamblia trophozoite viability; activity change, % at 7.66 µM, hits read low; hit rate 0.15% among 340,000; in the data active = activity change below about -80%; inconclusive = between about -30% and that limit;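 note: parasites exposed to compound for two days anaerobically before the ATP read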
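Anaerobic 48 hrs incubation at 37 deg C of 100 trophozoites/well with test compounds; ATPLite 1-Step luminescence, 15-30 min RT, reports cellular ATP as viability.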
KB-V1 cytotox: KB-V1 MDR subline cytotoxicity. AID 1347076. Potency, µM (highest dose often 46.1 µM), hits mostly cytotoxic. hit rate 3.4% among 400,000. KB-V1 MDR cells viability, CellTiter-Glo, 72 h; note: nearly all actives have a fitted effect of over 60% in size
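Cytotoxicity toward P-gp-expressing KB-V1 cells was determined as loss of CellTiter-Glo luminescence after 72 h at 37 degrees C. Compounds were tested in quantitative HTS format across a concentration range, with curves fitted to normalized data.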
KB-3-1 cytotox: KB-3-1 parental cell cytotoxicity; KB-3-1 viability, CellTiter-Glo ATP luminescence, 72 h; Potency, µM (series often up to 46.1 µM), actives largely listed as cytotoxic; hit rate 1.4% among 400,000; note: nearly all actives have a fitted effect of over 60% in size
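Parental KB-3-1 adenocarcinoma cells in phenol-red-free DMEM with 10% FBS were pin-treated with compounds at several concentrations, incubated 72 h at 37 °C, and viability read by CellTiter-Glo luminescence; concentration-effect curves were fitted after normalization.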
Nrf2 inh: Nrf2 pathway inhibition; AID 504444; A549 ARE-Fluc reporter, luciferase luminescence, 18-24 h; Potency, µM (highest dose often 46 µM), most hits filed as inhibitors; hit rate 2.1% among 360,000; note: nearly all actives have a fitted effect of over 60% in size
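In this cell-based qHTS, ARE-driven firefly luciferase in A549 cells reports Nrf2 activity; the luminescent signal after BugLite lysis is the measured value, with a prior CellTiter-Fluor read for cell health.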
PI4K2A block: inhibitors of human PI4K2A. AID 1346378. activity change, negative = inhibition, % at 76.9 µM. Q9BTU6. hit rate 0.13% among 420,000. purified PI4K2A, ADP-Glo luminescence, 1 h; active compounds read low; in the data active = activity change below about -50%; inconclusive = mostly about -30% to -49%
Target sequence (Q9BTU6 whole entry, looked up): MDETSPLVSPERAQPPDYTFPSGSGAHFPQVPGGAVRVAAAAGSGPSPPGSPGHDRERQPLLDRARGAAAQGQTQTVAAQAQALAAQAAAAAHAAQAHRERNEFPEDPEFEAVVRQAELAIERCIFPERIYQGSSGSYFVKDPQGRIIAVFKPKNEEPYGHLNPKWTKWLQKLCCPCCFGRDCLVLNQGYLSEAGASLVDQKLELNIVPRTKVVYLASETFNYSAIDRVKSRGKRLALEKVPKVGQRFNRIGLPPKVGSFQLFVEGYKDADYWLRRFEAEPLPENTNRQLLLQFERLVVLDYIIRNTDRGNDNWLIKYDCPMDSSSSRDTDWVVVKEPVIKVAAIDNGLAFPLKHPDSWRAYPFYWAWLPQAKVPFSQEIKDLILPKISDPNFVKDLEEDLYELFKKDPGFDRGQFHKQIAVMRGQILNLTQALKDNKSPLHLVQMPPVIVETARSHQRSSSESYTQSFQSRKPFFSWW
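Compounds are screened against recombinant PI4K2A using PI as substrate and ATP, the latter dispensed at 300 microM. Reactions run one hour at ambient temperature before ADP-Glo detection; full inhibition defined by wells lacking enzyme.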
A549 tox: A549 cytotoxicity, counter-screen for Nrf2 inhibitors; A549 ARE-Fluc cells, CellTiter-Fluor viability, 18-24 h; AID 504648; Potency, µM (doses to about 46 µM), actives largely listed as inhibitors; hit rate 0.16% among 390,000
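A549 ARE-Fluc cells in 5% FBS OPTI-MEM, 5000 cells/well, rested 2 h then exposed to compounds in concentration-response for 18-24 h at 37 °C. Viability by CellTiter-Fluor fluorescence (Ex 405/Em 525) after 30 min; luciferase luminescence (BugLite, 15 min, RT) read afterwards.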
A number is an active result; . = inactive; ? = inconclusive; / = not tested or not shown; ! = not confirmed by another sample; [ ] = dose if it differs, or a comment. Unless noted, calls come from the whole dose curve; as a rule, active = well fitted curve in the direction sought with a large enough effect; inconclusive = small, poorly fitted or top-dose-only effect, or another doubt; inactive = no such curve, though single readings can be large; an effect the other way counts as inactive or inconclusive.

SMILES | Giardia kill | KB-V1 cytotox | KB-3-1 cytotox | Nrf2 inh | PI4K2A block | A549 tox
Fc1ccc(-c2nc(-c3cccs3)c(-c3cccs3)[nH]2)cc1 | / | / | / | . | . | .
COc1ccc(-c2cc3ccccc3nc2N)cc1OC | . | . | . | 16.4µM | . | .
O=C(CSc1ccccc1)Nc1cccc(S(=O)(=O)N2CCCC2)c1 | . | ? | . | . | . | .
CCCC(=O)OC12CCCN(C1)/C(=C/c1ccc(C#N)cc1)C2 (configuration not stated) | / | / | / | / | . | /
O=C(COc1ccc(S(=O)(=O)N2CCOCC2)cc1)Nc1ccc(Br)cc1 | . | . | . | ? | . | .
CC(=O)N1CC(c2ccccc2)C(c2ccc(Cl)cc2)=N1 (configuration not stated) | . | 15µM | . | . | . | .
COc1ccc(NC(=O)NCCCN2CCN(c3ccc(F)cc3)CC2)cc1OC | / | / | / | / | . | /
CC(C)C[C@H]1COc2cc(N3CCSCC3)ccc2S(=O)(=O)N1C | / | / | / | / | . | /
O=C1c2cccc3cccc(c23)C(=O)N1CC1CCN(S(=O)(=O)c2ccc(F)cc2)CC1 | ? | 9.2µM | . | . | . | .
Cc1ccc(S(=O)(=O)Nc2ccc3nc(C)sc3c2)c(C)c1 | . | . | ? | ? | . | .
NC(=O)C1CCN(c2nnc(-c3ccc4c(c3)OCCCO4)s2)CC1 | / | . | . | / | / | /
CN1CCC2(CC1)C1CN(C)CC=C1C(C#N)=C(N)C2(C#N)C#N (configuration not stated) | . | . | . | . | . | 16.4µM!
CCN(CC)CC(C)CNC(=O)c1cc(-c2ccc(Br)s2)nc2ccccc12 (configuration not stated) | / | ? | ? | .[9.27 µM] | . | .
COc1cccc(-c2cc(C(=O)N3CC4(C)CC3CC(C)(C)C4)no2)c1 (configuration not stated) | . | 15µM | . | ? | . | .
Cc1ccc(C(=O)NCc2ccco2)cc1 | . | . | . | . | . | .
COc1ccc(NC(=S)NC(=NS(=O)(=O)c2ccc(Cl)cc2)c2ccccc2)cc1 | . | . | 21µM | ? | . | .
CCC(=O)Nc1cccc(-c2cn3ccccc3n2)c1 | . | . | . | . | . | .
COCCNC(=O)c1cn(C)c2ccc(S(=O)(=O)N3CCCCC3)cc2c1=O | . | . | 23µM | . | . | .
Cc1ccc(Nc2nc(N)c([N+](=O)[O-])c(NCCO)n2)cc1C | . | ? | ? | . | . | .
CC(C)CCOc1ccc(C2=NNC(=O)CC2)cc1 | . | 1.8µM | ? | ? | . | .
CN1C(=S)SC(N(O)C(=O)Nc2ccc(Cl)c(Cl)c2)C1(C)C (configuration not stated) | . | 18µM | ? | . | . | .
Cc1c(C(=O)N2CCCCCC2)c(S(=O)(=O)N(Cc2ccccc2)C(C)(C)C)c(C)n1C | / | . | . | . | . | .
CCn1c(Sc2ccc([N+](=O)[O-])cn2)nnc1-c1ccco1 | . | ? | 20.6µM | . | . | ?
Cc1ccc(Cl)cc1NC(=O)c1ccc(-c2nc(CSc3ccccc3)c(C)o2)cc1 | / | . | ? | 13µM | . | .
COCCNc1cc(N2CCN(C3CCCCC3)CC2)c2noc3c2c1C(=O)c1ccccc1-3 | / | . | . | . | . | .
O=C1C=C(Nc2ccc(F)cc2)c2ccccc2C1=O | . | 20.6µM | ? | ? | . | ?
CCC(Nc1ccc(-c2nc(-c3ccco3)no2)cc1[N+](=O)[O-])c1ccccc1 (configuration not stated) | / | . | . | . | . | .
O=C(CSc1nc(-c2ccccc2)[nH]c1-c1ccccc1)Nc1ccc2c(c1)OCO2 | / | . | ? | ? | . | .
COc1cc2c(cc1OC)C(C)N(C(=O)Nc1ccc(F)cc1)CC2 (configuration not stated) | . | 12µM | 13µM | . | . | .
Oc1ccc(Cl)cc1C1C=C(c2ccc3c(c2)OCO3)NC(c2cc(Br)ccc2F)N1 (configuration not stated) | . | / | / | . | / | .
